Experiment [1] is described as follows: E. coli DRC41 culture turbidity changes, primary screen, E. coli filamentation inducer project, strain DRC41, OD650, 48 h (AID 1152).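 Note: E. coli MC1000 strain DRC41 lacking acrAB efflux pump and sulA.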 Particulars: E. coli DRC41 (acrAB sulA), higher = more signal, called active from +8 up or from −8 down.
The nature of experiment [2]: small-molecule binders of probe aLefty1, primary screen, biochemical, small-molecule microarray, 635/667 nm fluorescence (AID 1153).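 Note: score merges spot fluorescence with signal-to-noise ratio from the scanned slide images.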 The note with it: higher = more signal.
A short description of experiment [3]: PSAC antagonists in infected red cells, primary screen, cell-based, P. falciparum Indochina, OD700, 1 h (AID 1154). The note with it: P. falciparum Indochina infected RBC osmotic lysis, higher = more signal, called active from +8 up or from −8 down.
A short description of experiment [4]: PSAC antagonists in infected red cells, primary screen, cell-based, P. falciparum Indochina, OD700, 2 h (AID 1155).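 Note: lysis reports solute entry through the parasite surface anion channel PSAC; channel blockers reduce lysis of infected cells.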 Particulars: P. falciparum Indochina infected erythrocytes, osmotic lysis OD700; higher = more signal, called active from +8 up or from −8 down.
The nature of experiment [5]: osmotic lysis modulators in infected erythrocytes, primary screen, PSAC antagonist project, cell-based, P. falciparum Indochina, OD700, 3 h (AID 1156). The note with it: higher = more signal, called active from +8 up or from −8 down.
The nature of experiment [6]: PSAC antagonists in infected red cells, primary screen, cell-based, P. falciparum Indochina, OD700, 18 h (AID 1157). The note with it: P. falciparum Indochina infected erythrocytes, osmotic lysis OD700, 18 h; higher = more signal, called active from +8 up or from −8 down.
Experiment [7] in a line: modulators of S6 phosphorylation in cells, primary screen, cell-based, A549, cytoblot, luminescence, serum-stimulated (AID 1158).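 Note: serum-stimulated A549 lung adenocarcinoma cells; signal is phosphorylated S6 detected by cytoblot immunostaining with HRP secondary.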 The note with it: A549 phospho-S6 cytoblot, 5 h, higher = more signal.
In experiment [8] the target is NADPH oxidase 2 (Homo sapiens) (UniProt P04839). Kind of experiment: NOX2-dependent H2O2 signal modulators, primary screen, NOX inhibitor project, cell-based, HEK293-NOX2, PMA-stimulated, Amplex Red fluorescence (AID 1159). Note: test concentration not given here. Particulars: 45 min, higher = more signal, called active from +8 up or from −8 down.
Experiment [9] deals with NADPH oxidase 4 (Homo sapiens) (UniProt Q9NPH5). Kind of experiment: NOX4-dependent H2O2 signal modulators, primary screen, NOX inhibitor project, cell-based, HEK293-NOX4, tetracycline-induced, Amplex Red fluorescence (AID 1160). The note with it: 45 min, higher = more signal, called active from +8 up or from −8 down.
Experiment [10] deals with NADPH oxidase 5 (Homo sapiens) (UniProt Q96PH1). Kind of experiment: NOX5-dependent H2O2 signal modulators, primary screen, NOX inhibitor project, cell-based, HEK293-NOX5, Amplex Red fluorescence (AID 1161). The note with it: HEK293-NOX5, ionomycin, 45 min, higher = more signal.

Calls of active or inactive are those of the source.

Chain of NADPH oxidase 4 (Homo sapiens) (Q9NPH5 whole entry, looked up): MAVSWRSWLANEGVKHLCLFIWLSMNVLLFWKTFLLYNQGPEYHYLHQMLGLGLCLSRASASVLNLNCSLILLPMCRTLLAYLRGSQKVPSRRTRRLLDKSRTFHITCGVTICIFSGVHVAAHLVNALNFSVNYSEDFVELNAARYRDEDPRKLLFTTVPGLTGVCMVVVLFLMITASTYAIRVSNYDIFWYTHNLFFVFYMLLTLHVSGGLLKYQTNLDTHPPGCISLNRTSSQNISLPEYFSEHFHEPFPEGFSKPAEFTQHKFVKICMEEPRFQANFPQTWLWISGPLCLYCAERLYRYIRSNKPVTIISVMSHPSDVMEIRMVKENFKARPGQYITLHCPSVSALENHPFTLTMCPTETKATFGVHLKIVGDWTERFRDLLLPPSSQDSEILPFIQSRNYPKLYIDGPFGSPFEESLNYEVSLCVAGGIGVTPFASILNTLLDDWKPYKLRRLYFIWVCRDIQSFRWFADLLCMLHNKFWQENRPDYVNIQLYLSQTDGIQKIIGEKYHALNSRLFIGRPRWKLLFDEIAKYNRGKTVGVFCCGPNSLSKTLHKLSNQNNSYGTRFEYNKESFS
Chain of NADPH oxidase 2 (Homo sapiens) (P04839 whole entry, looked up): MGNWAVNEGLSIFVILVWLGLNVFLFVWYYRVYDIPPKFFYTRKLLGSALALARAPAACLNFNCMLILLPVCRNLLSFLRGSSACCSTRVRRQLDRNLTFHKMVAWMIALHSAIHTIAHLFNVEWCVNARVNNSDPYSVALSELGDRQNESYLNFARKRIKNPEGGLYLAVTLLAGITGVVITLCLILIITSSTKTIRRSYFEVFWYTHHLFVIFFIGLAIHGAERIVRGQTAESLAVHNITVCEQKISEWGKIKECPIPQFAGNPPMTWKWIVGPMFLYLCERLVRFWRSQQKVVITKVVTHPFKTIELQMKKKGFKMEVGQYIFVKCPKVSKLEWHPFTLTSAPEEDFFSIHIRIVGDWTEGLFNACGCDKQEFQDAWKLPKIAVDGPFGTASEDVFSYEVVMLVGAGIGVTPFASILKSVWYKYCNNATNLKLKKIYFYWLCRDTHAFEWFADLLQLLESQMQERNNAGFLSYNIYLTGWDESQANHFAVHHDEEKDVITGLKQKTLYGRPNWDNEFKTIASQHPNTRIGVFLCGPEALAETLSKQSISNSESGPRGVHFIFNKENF
Chain of NADPH oxidase 5 (Homo sapiens) (Q96PH1 whole entry, looked up): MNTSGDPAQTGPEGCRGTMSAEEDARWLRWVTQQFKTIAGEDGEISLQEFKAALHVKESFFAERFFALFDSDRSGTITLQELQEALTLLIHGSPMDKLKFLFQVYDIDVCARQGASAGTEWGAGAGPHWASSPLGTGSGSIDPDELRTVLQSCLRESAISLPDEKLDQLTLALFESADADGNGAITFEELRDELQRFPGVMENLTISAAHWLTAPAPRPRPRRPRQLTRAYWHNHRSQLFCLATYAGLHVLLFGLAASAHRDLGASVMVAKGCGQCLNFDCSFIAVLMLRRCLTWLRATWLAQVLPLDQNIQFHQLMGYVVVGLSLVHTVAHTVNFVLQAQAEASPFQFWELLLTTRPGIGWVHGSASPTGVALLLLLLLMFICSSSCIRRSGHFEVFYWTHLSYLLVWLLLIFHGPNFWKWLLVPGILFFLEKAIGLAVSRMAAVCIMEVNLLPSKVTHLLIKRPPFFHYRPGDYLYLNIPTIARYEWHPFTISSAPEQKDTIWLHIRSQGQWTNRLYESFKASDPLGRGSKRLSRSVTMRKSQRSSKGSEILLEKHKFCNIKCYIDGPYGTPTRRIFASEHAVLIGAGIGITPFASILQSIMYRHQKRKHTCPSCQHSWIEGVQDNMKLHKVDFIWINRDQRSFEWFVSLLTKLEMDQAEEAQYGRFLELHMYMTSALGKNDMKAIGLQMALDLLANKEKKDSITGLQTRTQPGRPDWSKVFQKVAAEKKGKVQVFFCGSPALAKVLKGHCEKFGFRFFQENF

As to `O=C1C[C@@](C(=O)NCCN2CCOCC2)(c2ccc([N+](=O)[O-])cc2)[C@@H](c2ccc(CO)cc2)N1CC12CC3CC(CC(C3)C1)C2`, the z-score in [1] is -3.18 (inactive); in experiment [3] it was 4.51 (inactive); in [4], 1.23 (inactive); in [5] it was 1.24 (inactive); in experiment [6], 0.548 (inactive); in experiment [7] it was 0.101. In addition, the results for the z-score in experiment [8], in experiment [9] and in [10] were -4.27 (inactive), -2.56 (inactive) and -1.06, respectively. Also, the composite z-score in experiment [2] turned out to be 0.394.

For the compound `O=C1O[C@@H](c2ccccc2)[C@@H](c2ccccc2)N2[C@@H](c3ccccc3OCCO)[C@]3(C(=O)Nc4ccc(C#CC5=CCCCC5)cc43)[C@@H](C(=O)N3CCCCCCC3)[C@H]12`, the z-score is -0.511 (inactive) in experiment [1]; -0.0047 (inactive) in experiment [3]; 0.0859 (inactive) in [4]; -0.339 (inactive) in experiment [5]; 0.68 (inactive) in experiment [6]; -0.359 in [7]. For the same compound, the z-score in experiment [8] is 0.624 (inactive); in experiment [9] it was 0.55 (inactive); in experiment [10], -0.797. Also, the composite z-score in experiment [2] stood at 2.96.

As for `C=CC[C@]1(C(=O)NCCCOC)N=C(c2ccc(OCCCO)cc2)O[C@H]1c1ccccc1CN=[N+]=[N-]`, the z-score in experiment [1] is -0.653 (inactive); in [3], 13.6 (active); in experiment [4] it was 1.21 (inactive); in [5], 1.37 (inactive); in experiment [6], 0.424 (inactive); in experiment [7], -0.102. For the same compound, the z-score in [8] was 0.324 (inactive); in [9], 0.649 (inactive); in experiment [10] it was -0.973. Further, the composite z-score in experiment [2] was 0.443.

For the compound `C=CCOC(=O)[C@@H]1[C@H]2C(=O)O[C@H](c3ccccc3)[C@H](c3ccccc3)N2[C@H](c2ccc(OCCOC(=O)[C@@H]3C[C@@H]4C(=O)NCC(=O)N4[C@@H]3c3ccc(O)cc3)cc2)[C@@]12C(=O)Nc1ccc(I)cc12`, the z-score in experiment [1] was 0.0692 (inactive); in [3], 0.894 (inactive); in [4] it was 0.553 (inactive); in [5], 1.58 (inactive); in experiment [6], 0.398 (inactive); in [7], 0.0971. Besides, the z-score in [8] is 1.46 (inactive); in experiment [9], 0.978 (inactive); in [10], 1.35. For the same compound, the composite z-score in [2] was -0.404.

As for `[N-]=[N+]=NCc1ccccc1C[C@]1(C(=O)N2CCCCC2)N=C(c2ccc(OCCCO)cc2)O[C@H]1c1ccccc1N=[N+]=[N-]`, the z-score in experiment [1] was -0.365 (inactive); in experiment [3] it was 30.8 (active); in experiment [4], 26.5 (active); in experiment [5], 3.55 (inactive); in [6], 6.26 (inactive); in experiment [7] it was 1.9. Moreover, the z-score is -2.45 (inactive) in experiment [8], 0.306 (inactive) in experiment [9] and -2.97 in [10]. For the same compound, the composite z-score in experiment [2] stood at 0.286.

On to `CC(C)C(O)C1C=CC2C(=O)NC(=O)C2N1Nc1ccc(Cl)cc1Cl` (stereo not given), for which the z-score is -1.3 (inactive) in experiment [1]; 1.41 (inactive) in [3]; 0.648 (inactive) in [4]; -0.782 (inactive) in experiment [5]; 0.997 (inactive) in experiment [6]; -1.23 in [7]. Besides, the z-score in experiment [8] is -0.714 (inactive); in experiment [9] it was -4.39 (inactive); in experiment [10], -3.83. In addition, the composite z-score in [2] was -0.114.

As for `CCOC(=O)[C@H]1C/C=C/C[C@H](C(=O)OCC)C(=O)O[C@H]2[C@@H](OC)O[C@H](CO)[C@@H](OC(=O)c3c(OC)cccc3OC)[C@@H]2OC1=O`, the z-score in experiment [1] was -0.664 (inactive); in [3] it was 13.5 (active); in [4] it was 2.34 (inactive); in experiment [5] it was -0.083 (inactive); in experiment [6] it was 1.2 (inactive); in experiment [7], 0.122. Besides, the z-score in experiment [8] is -3.32 (inactive); in experiment [9] it was -0.754 (inactive); in experiment [10] it was -3.76. The composite z-score in [2] amounted to 0.446.

Consider `OCCCC1=CC(c2cccs2)N(Cc2cc3c(cc2Br)OCO3)CC1` (stereo not given), for which the z-score in experiment [1] is -1.3 (inactive); in [3], 5.53 (inactive); in experiment [4] it was 0.887 (inactive); in [5], -0.281 (inactive); in experiment [6], 0.625 (inactive); in experiment [7], -0.684. Also, the figures for the z-score in experiment [8], in experiment [9] and in experiment [10] were -0.283 (inactive), -0.294 (inactive) and -0.768, respectively. Moreover, the composite z-score in experiment [2] was found to be 0.187.

Take `CCCCCCc1nc(-c2cc(C)c(OC)c(C)c2)cc2c1[Si](C(C)C)(C(C)C)OC2`: the z-score in experiment [1] is 0.488 (inactive); in experiment [3], 0.827 (inactive); in experiment [4], -0.0892 (inactive); in [5], 0.193 (inactive); in [6] it was -0.351 (inactive); in experiment [7], 0.296. The figures for the z-score in experiment [8], in experiment [9] and in [10] were -5.61 (inactive), -1.72 (inactive) and -3.75, respectively. For the same compound, the composite z-score in [2] worked out at 0.147.

Regarding `C=C(CCCC)C(=O)CC[C@@H](OC(=O)c1ccccc1-c1ccccc1C(=O)O)c1ccc(OCCO)cc1`, the z-score was -0.181 (inactive) in experiment [1]; 17.2 (active) in experiment [3]; 1.73 (inactive) in experiment [4]; 1.15 (inactive) in experiment [5]; 0.602 (inactive) in experiment [6]; 0.276 in [7]. For the same compound, the z-score in experiment [8] was 2.45 (inactive); in [9], 0.216 (inactive); in [10] it was -0.936. For the same compound, the composite z-score in experiment [2] was -0.23.

In the case of `C=CCNC(=O)[C@@H]1[C@H]2C(=O)O[C@H](c3ccccc3)[C@H](c3ccccc3)N2[C@H](c2ccc(O)cc2)[C@@]12C(=O)Nc1ccc(C#CCNC(N)=O)cc12`, the z-score in experiment [1] was -1.29 (inactive); in experiment [3], 0.448 (inactive); in [4], -0.261 (inactive); in experiment [5], -0.519 (inactive); in experiment [6], 0.32 (inactive); in experiment [7], -0.203. In addition, the z-score in [8] is 0.334 (inactive); in experiment [9], -0.211 (inactive); in [10] it was 0.0297. The composite z-score in experiment [2] turned out to be 0.186.

For the origin of these results see PubChem BioAssay.
